Reference: PubChem BioAssay AID624297 (National Center for Advancing Translational Sciences (NCATS), 2012)
Hit rate of the full screen: of about 340,000 compounds, about 6,200 (1.8%) were called active. About 10% were inconclusive and are not listed. The full list was thinned out, with actives kept by preference. Values without a mark were called inactive. Calls follow the shape of the dose curve; as a rule, active = well fitted activation curve with a large enough effect; inconclusive = small, poorly fitted or top-dose-only effect; inactive = no such curve, though single readings can be large or run the other way.

assay: A quantitative high throughput screen for small molecules that induce DNA re-replication in SW480 colon adenocarcinoma cells.; also: nearly all actives have a fitted effect of over 55% in size; as to re-replication activation: % of control where 0% means no effect; details: Hoechst DNA content imaging, 48 h; series mostly up to 46.1 µM; re-replication activation: at the top concentration
Excerpt: H Molecular Libraries Probe Production Network [MLPCN] NIH Chemical Genomics Center [NCGC] MLPCN Grant: Fast Track K99 CA136555 Assay Provider: Melvin DePamphilis, NICHD, NIH Assay Overview Eukaryotic cells normally restrict genome duplication to once per cell division. When this process is aberrant, DNA re-replication occurs when cells reinitiate DNA replication before the first round of replication is complete. DNA re-replication induces the DNA damage response, arrests cell proliferation, and triggers apoptosis. The cell cycle components cyclin A, Cdt-1, Cdc6 and geminin are critical regulators of this process and their misregulation results in DNA re-replication in normal and cancer cells. To identify compounds that induce re-replication in normal cells, an image-based assay was used to measure DNA content of nuclei, as detected by the fluorescent DNA binding dye, Hoechst. Cell nuclei were imaged by a fluorescence scanning plate imager and compounds that induce DNA re-replication were identified by the increase of nuclei with elevated fluorescence intensity
For screening, 250 cells in 5 uL/well were dispensed into black clear 1536-well plates (Aurora) using a solenoid-based dispenser. Following transfer of 23 nL compound or DMSO vehicle by a pin tool, the plates were incubated 48 hr at 37 C and 5% CO2. After addition of 1 uL/well Hoescht stain, the plates were incubated 40 min at 37 C, 5% CO2 and total intensity of fluorescent objects (nuclei) were enumerated by an Acumen Explorer Ex3 (TTP LabTech) fluorescence scanning plate imager (405 nm excitation, 500-530 nm emission). Keywords: NIH Roadmap, MLPCN, MLI, MLSMR, qHTS, NCGC, DNA replication, cancer
Potency is read from the fitted curve at half-maximal effect.

Row | SMILES | re-replication activation | Potency
1 | COc1ccccc1N1CCN(C(=O)c2cc(=O)c3cc(C)ccc3o2)CC1 | 21.2% | 
2 | CC(C)(C)c1cc(C(=O)NN)n(Cc2ccc(Cl)cc2Cl)n1 |  | 11.6 µM (active)
3 | C/[N+]([O-])=C\c1ccc([N+](=O)[O-])o1 |  | 14.6 µM (active)
4 | COc1ccc(C(C[N+](=O)[O-])n2nc(C)cc2C)cc1 (stereo not given) |  | 5.8 µM (active)
5 | COc1ccc(-c2nc3cnccn3c2NC(C)(C)CC(C)(C)C)cc1O | 4.42% | 
6 | COc1cccc(NC(=O)CSc2nnc(C3CCCCC3)n2N)c1 | -7.72% | 
7 | CCCSc1nc2sc3c(c2c(=O)n1-c1ccc(OC)cc1)CCN(C)C3 |  | 1.84 µM (active)
8 | O=C(Cc1ccc(NC(=O)C2CCCN(C(=O)C3CCCCC3)C2)cc1)Nc1cccc(C(=O)N2CCCCC2)c1 (stereo not given) | 5.52% [at 9.22 µM] | 
9 | Cc1ccc(S(=O)(=O)N2CCOCC2)cc1NC(=O)COC(=O)c1cnccn1 | 1.9% | 
10 | CN(C(=O)c1cccc(NC(=O)Cc2ccc(NC(=O)C3CCCN(C(=O)C4CC4)C3)cc2)c1)C1CC1 (stereo not given) | -35.3% | 
11 | COC(=O)Cc1c(O)ccn(Cc2cccc(C(F)(F)F)c2)c1=O | 0.872% | 
12 | Cc1cc(C2=NNC(=Nc3ccc(S(=O)(=O)N4CCOCC4)cc3)SC2)c(C)n1CC1CCCO1 (stereo not given) |  | 3.66 µM (active)
13 | CC(NC(=O)C(=O)N/N=C/c1ccc(Cl)cc1)c1ccccc1 (stereo not given) | 3.87% | 
14 | Cc1cc(N/N=C\c2ccc(Br)cc2)nc(-n2nc(C)cc2C)n1 |  | 8.2 µM (active)
15 | N#CCCN(C(=O)COC(=O)c1ccc2c(c1)OCCO2)c1ccccc1 | -1.2% | 
16 | COc1ccc(C(=O)O)cc1S(=O)(=O)NC1CCN(Cc2ccccc2)CC1 | -1.41% | 
17 | Cc1ccc(NC(=O)Cn2cnc3c(OCc4ccccc4)ncnc32)cc1C | 8.76% | 
18 | Cc1cccc(Nc2nc(-c3ccccc3)cs2)n1 | -2.99% | 
19 | Fc1ccc(N2N=C(c3cccs3)CC2c2ccco2)c(F)c1 (stereo not given) |  | 23.1 µM (active)
20 | O=C(NNC(=O)c1ccc2ccccc2c1)c1ccc(Cl)cc1 | 0.538% | 
21 | Oc1ccc(Br)cc1/C=N/Nc1ccccn1 |  | 9.2 µM (active)
22 | CC(C)C[C@H]1CN([C@@H](CC(C)C)CN2CCC[C@@H]2CN2C(=O)C(=O)NC[C@@H]2Cc2ccccc2)C(=O)C(=O)N1CCc1ccccc1 | 12.5% | 
23 | O=C1c2cccc3cc(Br)cc(c23)C(=O)N1Nc1ccccc1 | -1.37% [at 9.22 µM] | 
24 | CCOC(=O)C1=C(CN2CCc3ccccc32)NC(=O)NC1c1ccc(Cl)cc1 (stereo not given) |  | 7.31 µM (active)
25 | Cn1nc(-c2ccccc2)c(CO)c1Sc1ccccc1 | -5.91% | 

Row | SMILES | re-replication activation | Potency
26 | OCCN1CCN(CCO)C1=S | -4.81% | 
27 | CCc1ccc(C(CNc2nc(C(F)(F)F)nc3ccccc23)N(C)C)cc1 (stereo not given) |  | 20.6 µM (active)
28 | O=C1/C(=C\c2cccnc2)CN(Cc2ccccc2)C/C1=C\c1cccnc1 |  | 0.13 µM (active)
29 | CN(C)CCNC(=O)c1[nH]nc2c1CCc1ccccc1-2 | -14.4% | 
30 | CCCN=C1N(C)C[C@@H]2[C@@H]3C(=O)N(Cc4ccccc4)C(=O)[C@@H]3[C@](C)(C(=O)OC)N12 | 0.326% | 
31 | Cn1c(N)cc(=O)n(C)c1=S | -5.87% | 
32 | CN(C(=O)c1cccc(NC(=O)Cc2ccc(NC(=O)C3CCCN(C(=O)C4CCCC4)C3)cc2)c1)C1CCC1 (stereo not given) | -19.7% [at 9.22 µM] | 
33 | CSCCC(NS(=O)(=O)c1ccc(C)cc1)C(=O)N(C)CC(=O)Nc1ccccc1Br (stereo not given) | -3.06% | 
34 | Cc1ccccc1C1CC(c2cccs2)=NN1S(C)(=O)=O (stereo not given) | -1.96% | 
35 | O=C(CN1C(=O)c2ccc([N+](=O)[O-])cc2C1=O)Nc1nnc(C2CC2)s1 | -0.538% | 
36 | O=C(NC1=CC(=O)c2ccccc2C1=O)c1ccccc1 |  | 5.8 µM (active)
37 | CC[C@]1(C(=O)OC)[C@H]2C(=O)N(C)C(=O)[C@H]2[C@H]2CN(C)C(=NCc3ccccc3)N21 | -0.109% | 
38 | Cc1ccc(OCCNC(=O)c2cccc(S(=O)(=O)N3CCN(Cc4ccccc4)CC3)c2)cc1 | 11.6% | 
39 | CCc1cc2c(=O)n(-c3ccccc3)c(SCC(=O)O)nc2s1 |  | 18.4 µM (active)
40 | COC(=O)COc1cccc2c(=O)n(CC(=O)NCc3ccccc3)ccc12 |  | 2.59 µM (active)
41 | CC(C)(C)OC(=O)C[C@@H]1C/C=C\C[C@@H](CC(=O)N(CCO)Cc2ccccc2)C(=O)N[C@H](Cc2ccccc2)COC1=O | -1.83% | 
42 | Oc1ccc(Br)cc1C=Nc1ccc2[nH]ncc2c1 | -0.677% | 
43 | O=C(CN1C(=O)C2C3CCC(C3)C2C1=O)Oc1ccc2ccccc2c1 (stereo not given) | -7.39% | 
44 | S=c1[nH]c(-c2cccs2)cn1-c1ccccc1 | -22.2% | 
45 | O=C1C=C(c2ccc(Cl)cc2)C(=O)N1Nc1ccccc1 |  | 6.51 µM (active)
46 | CN(C)c1ccc(/C=N/Nc2cc(N3CCOCC3)nc(N3CCOCC3)n2)cc1 | 5.95% | 
47 | Cc1cc(C)nc(SCC(=O)c2ccc(Cl)cc2)n1 | -3.92% | 
48 | CC1O[C@@H](OC2C(O)C(C)O[C@H](OC(=O)[C@]34CCC(C)(C)C[C@H]3C3=CCC5[C@@]6(C)CC(O)C(O[C@@H]7OC(CO)C(O)[C@@H](O)[C@@H]7O)[C@@](C)(C(=O)O)C6CC[C@@]5(C)[C@]3(CO)CC4)C2O[C@H]2OC(C)[C@@H](O[C@@H]3OCC(O[C@@H]4OC(CO)C(O)[C@H](O)C4O)[C@@H](O)[C@@H]3O)[C@H](O)C2O)C(O)C(O)C1O (stereo not given in full) | -10.5% | 
49 | O=C(CC1Sc2ccccc2NC1=O)NNc1ccc(Cl)c(Cl)c1 (stereo not given) | 26.7% | 
50 | CCCN(C(=O)COC(=O)CNS(=O)(=O)c1ccc(NC(C)=O)cc1)C1CCS(=O)(=O)C1 (stereo not given) | 4.31% | 

Row | SMILES | re-replication activation | Potency
51 | COC(=O)c1ccc(CSc2nc3ccccc3c(=O)n2-c2cccc(OC)c2)o1 | -0.0715% | 
52 | COc1ccc(/C=C2\SC(=S)N(CCC(=O)Nc3ccccn3)C2=O)cc1OC | -27.7% | 
53 | COc1ccc(C(CNC(=O)c2cccc(S(=O)(=O)Nc3ccc(Br)cc3)c2)N(C)C)cc1 (stereo not given) | 6.62% | 
54 | O=[N+]([O-])c1ccc(Sc2n[nH]c(-c3ccco3)n2)nc1 | -5.13% | 
55 | NC(=O)C1(N2CCCC2)CCN(Cc2ccccc2)CC1 | -4.45% | 
56 | COc1ccccc1N(CC(=O)Nc1ccc(C)cc1Cl)S(=O)(=O)c1cccs1 | 0.978% | 
57 | CC(C)(C)c1ccc(C(=O)NCC(=O)OCN2C(=O)c3ccccc3C2=O)cc1 | 0.942% | 
58 | CCOC(=O)[C@H]1[C@H]2COc3cc(OC)ccc3[C@@H]2N2C(=O)CN(Cc3ccc(Cl)cc3)C(=O)[C@@]12C | -16.4% | 
59 | CCCCCOc1ccc(CSC2=NCCN2)cc1[N+](=O)[O-] |  | 5.8 µM (active)
60 | Cc1cc(C(=O)CCC(=O)NNC(=O)c2ccccc2O)c(C)s1 | 3.5% | 
61 | COc1ccc(NS(=O)(=O)c2cc(NC(=O)c3ccc(S(=O)(=O)N(C)C)cc3)ccc2N2CCOCC2)cc1 | 4.03% | 
62 | O=[N+]([O-])c1cc(Br)c(O)c(/C=N/Nc2nc3ccccc3s2)c1 |  | 3.26 µM (active)
63 | O=C(NCc1ccc2c(c1)OCO2)c1cc([N+](=O)[O-])ccc1N1CCOCC1 |  | 7.31 µM (active)
64 | COc1ccc(N=C(C)c2sc3ccccc3c2O)cc1 | -7.9% | 
65 | O=C(CN1C(=O)NC(Cc2c[nH]c3ccccc23)C1=O)Nc1ccccc1C(F)(F)F (stereo not given) | -21.5% | 
66 | O=C(Nc1nnc(Cc2ccc(Cl)cc2)s1)c1ccncc1 | -27.9% | 
67 | Cc1ccc(CC(=O)Nc2ccc(S(=O)(=O)N3CCOCC3)cc2)cc1C | -13.4% | 
68 | NC(=O)C1(Nc2ccc(-c3ccccc3)cc2)CCCC1 | 3.19% | 
69 | Cc1cn(COC/C=C/c2ccccc2)c(=O)[nH]c1=O | -0.895% | 
70 | CC1CC(C)CN(CC(=O)N2c3ccccc3CCc3ccccc32)C1 (stereo not given) | 3.05% | 
71 | O=C(Cc1cccc2ccccc12)NCCC1=CCCCC1 | 0.0468% | 
72 | Cc1nn(C)cc1/C=N/NC(=O)c1sc2ccccc2c1Cl | -4.27% | 
73 | CCOC(=O)N1CCN(S(=O)(=O)c2ccc(OC)cc2)CC1 | 13.6% | 
74 | COc1ccc(CCNC(=O)COc2cc(C)cc3oc(=O)c(C)c(C)c23)cc1OC | -6.91% | 
75 | O=C(O)CC1=C(Nc2ccccc2)C(=O)N(c2ccccc2)C1c1ccc(Cl)cc1 (stereo not given) | 3.57% | 

Row | SMILES | re-replication activation | Potency
76 | COc1ccc(CCN2CC(C(=O)OCC(=O)NCc3ccccc3Cl)CC2=O)cc1OC (stereo not given) | -14.7% | 
77 | COc1cc(OC)cc(C(=O)NC(C(=O)N2CCC2)C(C)C)c1 (stereo not given) | -7.72% | 
78 | CC1=CC(=NNS(=O)(=O)c2ccc([N+](=O)[O-])cc2)CC(C)(C)C1 | 26% | 
79 | Cc1ccc(-c2cc(=O)c3ccc(F)cc3[nH]2)cc1 | 11.6% | 
80 | COc1ccc(O)c(C=Nc2cc(C)on2)c1 | 24.5% | 
81 | CC(NC(=O)COC(=O)c1ccc2ccccc2n1)c1ccccc1 (stereo not given) | -3.09% | 
82 | Cn1c(CC(=O)NNC(=O)c2ccccc2F)nc2ccccc21 | 9.79% | 
83 | Cc1ccc(C(=O)Nc2ccccc2-c2ccccc2)cc1S(=O)(=O)Nc1ccccc1 | -9.69% | 
84 | COc1ccc(-c2csc(NC3OC(=O)c4ccccc43)n2)cc1 (stereo not given) | 81.4% | 
85 | Cc1cccc(C(=O)N[C@H](C(=O)NCc2cccs2)C(C)C)c1 | -0.917% | 
86 | O=C(Nc1ccc2nc3n(c(=O)c2c1)CCCC3)c1ccc(Cl)nc1 | 3.67% | 
87 | Cc1ccc(C2=N/C(=C\c3ccc(OS(=O)(=O)c4ccc(C)cc4)cc3)C(=O)O2)cc1 | -12.8% | 
88 | O=c1nc(NO)ccn1C1CCCO1 (stereo not given) | -2.96% | 
89 | O=C(N/N=C\c1cc2c(cc1Cl)OCO2)c1ccc(Br)s1 |  | 7.31 µM (active)
90 | Cc1ccc(C)c(S(=O)(=O)N(C)c2ccc(OC(=O)C3CCN(C(=O)c4ccc(F)cc4)CC3)cc2)c1 | -1.93% | 
91 | CN(CC(=O)O)C(=O)c1ccccc1 | -2.02% | 
92 | NS(=O)(=O)c1cccc(NC(=O)COC(=O)c2cc([N+](=O)[O-])ccc2N2CCCC2)c1 | -5.61% | 
93 | O=C(Nc1cccc(Cl)c1N1CCOCC1)c1cccnc1 | -21.8% | 
94 | O=C(CCNC(=O)c1ccccc1)Nc1nc2ccccc2s1 | 4.07% | 
95 | C=CC[C@H](CC(=O)NCCO)C(=O)N[C@@H](COC(=O)[C@@H](CC=C)Cc1ccc(F)cc1)Cc1c[nH]c2ccccc12 | -8.11% | 
96 | O=C1/C(=C\c2ccc(O)cc2)CCC1CNc1ccc(Cl)cc1 (stereo not given) |  | 16.4 µM (active)
97 | CCOc1cc(C=NNC(=O)CCCC(=O)NN=Cc2ccc(O)c(OCC)c2)ccc1O | -6.49% | 
98 | O=C(Nc1ccc(Cl)cc1)C1c2cccc[n+]2CC(=O)N1Cc1ccc2c(c1)OCO2 (stereo not given) |  | 23.1 µM (active)
99 | CCOc1ccc2nc(NCCNC(=O)C(C)(C)C)c(C)cc2c1 | 0.258% | 
100 | CCOC(=O)C(CO)NC(=O)C1(NC(C)=O)CCCC1 (stereo not given) | -10.1% | 
